From PubChem BioAssay AID504905 (The Scripps Research Institute Molecular Screening Center, 2011)
The other results are listed elsewhere or left out. A number with no mark means an inactive call. Activity calls are given as the source filed them. Rule as the data show it: active = activation above about 17%; inactive = the rest.

Molecular target: 5-hydroxytryptamine receptor 5A (Homo sapiens) (UniProt P47898)
Test: activation of human 5-HT5A receptor – cell-based, luminescence, counter-screen for OPRM1-OPRD1 heterodimer agonist project (AID 504905);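 also: 0% = vehicle-treated cells and 100% = reference agonist response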
Conditions: HTR5A agonist counterscreen, at 9.3 µM, stronger effect = higher value

Chain of 5-hydroxytryptamine receptor 5A (Homo sapiens) (P47898 whole entry, looked up): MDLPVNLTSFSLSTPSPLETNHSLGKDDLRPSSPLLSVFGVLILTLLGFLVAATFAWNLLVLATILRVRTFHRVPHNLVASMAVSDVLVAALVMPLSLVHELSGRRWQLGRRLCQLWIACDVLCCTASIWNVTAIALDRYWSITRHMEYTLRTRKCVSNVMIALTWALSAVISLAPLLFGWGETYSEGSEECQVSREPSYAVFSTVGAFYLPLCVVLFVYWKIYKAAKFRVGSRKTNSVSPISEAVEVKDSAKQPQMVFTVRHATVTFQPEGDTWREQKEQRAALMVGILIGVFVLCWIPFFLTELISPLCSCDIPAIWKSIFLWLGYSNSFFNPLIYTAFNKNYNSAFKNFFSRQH

Q: CN(C)C(CNC(=O)c1cc2ccccc2o1)c1ccccc1 (configuration not stated) was tested. Which activation did it give?
A: The activation was 46.9% (active).

Q: With CN1C(CC(=O)Nc2ccc(Br)cc2)c2ccccc2CC1(C)C (configuration not stated) as the molecule, how does the activation read?
A: Its activation is 5.83%.

Q: How did the activation turn out when Cc1ccc(CN(C(=O)c2sc3ccccc3c2Cl)C2CCS(=O)(=O)C2)cc1 (configuration not stated) was run?
A: Its activation is 1.71%.

Q: Which activation does the source give for Cc1ccc(Nc2ccccc2N)cc1 here?
A: The activation was 0.79%.

Q: With C=C(C)COc1ccc(-c2n[nH]c(C)c2-c2ccccc2)c(O)c1 as the molecule, how does the activation read?
A: The activation was 5.34%.

Q: How did the activation turn out when CC1CCCN(CCOCCOc2ccccc2-c2ccccc2)C1 (configuration not stated) was run?
A: Its activation is 1.05%.

Q: Which activation does the source give for Cc1ccc(-n2c(SCC(=O)NCCC3=CCCCC3)nc3n[nH]c(C)c3c2=N)cc1Cl here?
A: The activation was 1.57%.
